# HCMV antiviral = qHTS Assay for inhibitors of the human cytomegalovirus (HCMV); 4.5% of 410,000 active; activity change, negative = inhibition, % at 57.5 µM; HFF cells, HCMV-luciferase reporter, 72 h; hits give low values; AID 1259415, 2018; in the data active = activity change below about -60%; inconclusive = no clear call, values can overlap the other calls; inactive = above about -39%; also: % is scaled to controls: 0 for no effect and ±100 for the full control effect
#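 Luciferase read-out from HCMV-luciferase-infected HFFs (MOI 1 PFU/cell) 72 h post infection at 37C; compounds added after 16 h cell attachment; activity normalized between buffer-only basal and Salinomycin (10uM) inhibitor controls.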
# FMDV inh = High Throughput Screening for Foot and Mouth Disease Virus Antivirals; FMDV antiviral cell-based qHTS; Potency, µM (series often up to 57.9 µM), without a hit: top-dose activity change, negative = inhibition, usual class: inhibitors; 1.2% of 410,000 active; calls by dose curve; tested in HEK293T cells; also: read-out not given here; potency is read from the fitted curve at half-maximal effect; % is scaled to controls: 0 for no effect and ±100 for the full control effect; nearly all actives have a fitted effect of over 45% in size
# LASV entry inh = qHTS for Inhibitors of binding or entry into cells for Lassa Virus | Lassa virus pseudotype entry inhibition, cell reporter | Potency, µM (series often up to 37.9 µM), for inactives: at the highest dose activity change, negative = inhibition, most hits filed as inhibitors | 1.2% of 300,000 active | AID 540256, 2011; calls by dose curve; tested in HEK293 cells; also: potency is read from the fitted curve at half-maximal effect; % is scaled to controls: 0 for no effect and ±100 for the full control effect; nearly all actives have a fitted effect of over 50% in size
# SARS PLP yeast = qHTS of Yeast-based Assay for SARS-CoV PLP; S. cerevisiae expressing SARS-CoV PLpro, growth rescue; Potency, µM (highest dose often 32.9 µM), inactives show at the highest dose activity, positive = growth rescue, usual class: activators; 0.19% of 330,000 active; calls by dose curve; also: potency is read from the fitted curve at half-maximal effect; 0% is about no effect; nearly all actives have a fitted effect of over 55% in size
# MARV entry inh = qHTS for inhibitors of binding or entry into cells for Marburg Virus | AID 540276, 2011 | Marburg virus pseudotyped entry inhibition, cell reporter | Potency, µM (doses to about 37.8 µM), inactives show at the highest dose activity change, negative = inhibition, most hits filed as inhibitors | 1.8% of 300,000 active; calls by dose curve; tested in HEK293 cells; also: potency is read from the fitted curve at half-maximal effect; % is scaled to controls: 0 for no effect and ±100 for the full control effect
# HCV inh = qHTS Assay for Inhibitors of Hepatitis C Virus (HCV); Huh7.5.1 HCVcc-Cre infection, luciferase reporter, 44 h; Potency, µM (highest dose often 41.8 µM), without a hit: top-dose activity change, negative = inhibition, actives largely listed as inhibitors; 3.4% of 340,000 active; AID 651820, 2012; active = well fitted inhibition curve with a large enough effect; inconclusive = small, poorly fitted or top-dose-only effect, or another doubt; inactive = no such curve, though single readings can be large or run the other way; also: potency is read from the fitted curve at half-maximal effect; % is scaled to controls: 0 for no effect and ±100 for the full control effect
#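 After 44 h co-culture of compound, cells and HCVcc-Cre (~0.5 moi), substrate is added for 15 min at room temperature and luciferase measured over 15 sec. Cells were seeded at 1,000/well and pre-cultured 4 h.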
# The depositor's hits bear a star; ? = inconclusive; . = not tested or not shown; [ ] = remark or other dose. Only some compounds are listed: those with a hit (about 8% of all), similar ones and a draw of the others.
SMILES,HCMV antiviral,FMDV inh,LASV entry inh,SARS PLP yeast,MARV entry inh,HCV inh
COc1ccc(N2CCN(C(=O)CN3CCSc4ccccc43)CC2)cc1,-9,?,5%[46.1 µM],.,.,.
COc1ccc(C(=O)SC2=NCCS2)cc1OC,58,?,19%,0%,6%,12%
CCN(c1ccccc1)S(=O)(=O)c1cc(C(=O)Nc2ccccc2Cl)ccc1F,-63*,?,?,21%,?,?
CCCc1[nH]nc2c1[C@@H](c1cccc(OC)c1)C(C#N)=C(N)O2,.,.,.,.,4%,.
Cc1cccc(C)c1NC(=O)CN1CCN(CCCC(c2ccc(F)cc2)c2ccc(F)cc2)CC1,6,0%,.,.,.,2µM*
COc1ccccc1Nc1nn2c(=O)c3ccc(C(=O)NCCc4ccccc4)cc3nc2s1,-99*,?,?,.,.,.
CCc1c(C)sc(NC(=O)c2cccs2)c1C(=O)OC(C)C,?,.,?,1%,9.2µM*,?
FC(F)(F)c1ccc(Nc2cc3c(cn2)ncn3Cc2ccco2)cc1,-15,.,.,.,.,.
COc1cc(/C=N/Nc2nc(Nc3ccccc3)nc(N3CCOCC3)n2)ccc1OC(=O)c1ccco1,35,-5%,?,-1%,2.1µM*,?
N=C1C=CC(=C(c2ccc(N)cc2)c2ccc(N)cc2)C=C1,-100*,-47%,5µM*,.,4µM*,6.3µM*
CCOC(=O)C1CCCCN1C(=O)c1cnn(-c2nccc(-c3cc(C)sc3C)n2)c1C1CC1 (stereo not drawn),.,18%,.,.,.,.
COc1ccccc1COC(=O)N/C=C/c1ccco1,39,20%,?,-3%,-2%[46.1 µM],-29%
COc1ccc(NC(=O)Cn2c(SCc3ccc(C)cc3)nc3cccnc32)c(OC)c1,49,-2%,-3%[46.1 µM],.,.,.
COc1ccc(OCCn2nnc3sc4c(c3c2=O)CCC(C(C)(C)C)C4)cc1 (stereo not drawn),12,-27%,22%[46.1 µM],.,-13%[46.1 µM],.
O=C(NCc1ccc(F)cc1)c1cc2cccc3c2n1CCS3,-70*,-17%,?,.,.,.
O=C(CSCc1ccc(Cl)cc1)Nc1cc([N+](=O)[O-])ccc1O,-36,-10%,?,-1%,?,2.2µM*
CCOC(=O)c1cccc(NC(=O)NCCc2c(C)nn(C)c2C)c1,-5,-10%,-1%[46.1 µM],.,.,.
Cc1c(C(=O)N2CCCCC2)nnn1-c1nonc1N,-62*,-9%,4%,-1%,1%,-15%
CC(C)N(C(=O)[C@H]1C[C@H](CC(=O)NCCCN(C)C)C(=O)N2CCc3c([nH]c4cc(-c5ccco5)ccc34)[C@]12C)C(C)C,-24,0%,.,-5%,.,8.9µM*
CCn1ncc(Br)c1C(=O)Nc1ccc(Cl)cn1,-65*,-8%,-1%,4%,4%,15%
COC(=O)C/C=C\[C@@H](C)[C@@H](/C=N\OC[C@@H](O)COCc1ccco1)OC,.,.,.,.,-14%[14.2 µM],.
CCCOc1cccc(C2c3c(oc4ccc(F)cc4c3=O)C(=O)N2c2nc(C)c(C(C)=O)s2)c1 (stereo not drawn),-16,-4%,-11%[46.1 µM],.,?,.
COc1ccc(Nc2nccc3c2cc(-c2ccccc2OC)n3C)cc1OC,-90*,.,.,.,.,.
CNCCc1cnc[nH]1,.,7%,.,.,.,.
COc1ccc(Cn2c(=O)[nH]c3cc(C(=O)NC4CCN(Cc5ccccc5)CC4)ccc32)cc1,-23,?,-25%,-1%,9.2µM*,10µM*
SMILES,HCMV antiviral,FMDV inh,LASV entry inh,SARS PLP yeast,MARV entry inh,HCV inh
COc1ccc(-c2nn(-c3cccc(F)c3)c3c2cnc2cc(OC)c(OC)cc23)cc1,13,-2%,30%[46.1 µM],.,.,.
CC(=O)N1c2ccc(S(=O)(=O)N3CCC(C(=O)Nc4ccc(F)cc4)CC3)cc2CC1C (stereo not drawn),?,-28%,-8%[46.1 µM],-3%,-24%[46.1 µM],11µM*
Cc1ccc(C(=O)Nc2ccc3c(c2)N(C)C(=O)c2ccccc2S3)cc1F,-91*,?,?,.,.,.
COc1ccc(NS(=O)(=O)c2cccc(C(=O)NNC(=O)NCCCl)c2)cc1,-65*,14%,1%,-1%,-9%[46.1 µM],-1%
Oc1ccc2c(c1)CCCC1(CCCO1)O2 (stereo not drawn),0,.,.,.,.,.
Cn1c(=O)c2c(nc(N3CCCCC3)n2CCSc2nc3ccccc3s2)n(C)c1=O,-32,-23%,?,-13%,-1%,?
COc1ccc(/C=C/C(=O)NCCCN2CCCC2)cc1,-103*,-10%,.,0%,.,-8%
COc1ccc(Nc2cc(C(=O)N3CCc4ccccc4C3)c3ccccc3n2)c(OC)c1,-23,-13%,.,9%,.,10µM*
Cc1ccc(/C=C/C(=O)NCCCN2CCN(CCCNC(=O)/C=C/c3ccc(C)cc3)CC2)cc1,-16,-26%,9%,5%,?,?
N=c1c(S(=O)(=O)c2ccc(Cl)cc2)cc2c(=O)n3ccccc3nc2n1CCN1CCOCC1,-25,-11%,19%,-4%,-20%,13µM*
Nc1ccc(C(=O)C(=O)c2ccc(N)cc2)cc1,-8,8%,.,-1%,.,5%
C(=NN1CCCCCC1)c1c[nH]c2ccccc12,6,33%,4%[46.1 µM],.,6%[46.1 µM],11%
CCc1cc2c(nc1CC)CCN(CCC(C)=NO[C@@H](C)CN1CCCc3nc(C)c(C)cc31)C2,.,.,.,.,-24%[14.2 µM],.
Cc1nccc2c1[nH]c1ccc(Br)cc12,-2,-20%,.,3%,.,4µM*
CN1C(=O)C(C2(O)C(=O)N(Cc3ccccc3)c3cc([N+](=O)[O-])ccc32)c2ccccc21 (stereo not drawn),-79*,.,.,.,.,.
CC(C)Oc1ccc(CN=C(N)N=C(N)N)cc1Cl,-75*,?,16%,9%,0%[46.1 µM],?
COc1ccccc1N(CC(=O)N/N=C/c1ccc(OCC(=O)NCc2ccco2)cc1)S(=O)(=O)c1ccc(C)cc1,.,-25%,?,2%,?,5µM*

# Source: PubChem BioAssay
